From PubChem BioAssay (NCATS)
Inconclusive results are not listed. Calls of active or inactive are those of the source. The call rests on the fitted dose curve; in most records, active means well fitted curve in the direction sought with a large enough effect; inconclusive means small, poorly fitted or top-dose-only effect, or another doubt; inactive means no such curve, though single readings can be large; an effect the other way counts as inactive or inconclusive.

Assays:
[1] = target: Cellular tumor antigen p53 (Homo sapiens) (UniProt P04637); test: Primary qHTS for small molecule compounds that upregulate eGFP-tagged delta133p53alpha (in N-terminal) cells. (AID 2060322); conditions: NCI-H358 eGFP-delta133p53alpha fluorescence, 24 h; activation: stronger effect = higher value;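 further: series mostly up to about 56 µM; 0% = DMSO vehicle and 100% = reference activator; nearly all actives have a fitted effect of over 75% in size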
In short: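 NCI-H358 cells pre-induced 24 h with 10 ng/ml doxycycline to express N-terminal eGFP-delta133p53alpha, then dosed 24 h at 37C without doxycycline; fixed, Hoechst-stained, GFP intensity by laser scanning cytometry, normalized to DMSO (0%) and 57.5 uM 5-azacytidine (100%).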

[2] = target: Aldehyde dehydrogenase, mitochondrial (Homo sapiens) (UniProt P05091); test: qHTS for Inhibitors of the Aldehyde Dehydrogenase Family (ALDH2) Primary screen (AID 2061308);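 further: plate controls were vehicle for no effect and reference inhibitor for full effect; nearly all actives have a fitted effect of over 55% in size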
[3] = target: Retinaldehyde dehydrogenase 3 (Homo sapiens) (UniProt P47895); test: qHTS for Inhibitors of the Aldehyde Dehydrogenase Family (ALDH1A3) Primary screen (AID 2061315);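 further: plate controls were DMSO vehicle for no effect and reference inhibitor for full effect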

Sequence of Cellular tumor antigen p53 (Homo sapiens) (P04637 whole entry, looked up): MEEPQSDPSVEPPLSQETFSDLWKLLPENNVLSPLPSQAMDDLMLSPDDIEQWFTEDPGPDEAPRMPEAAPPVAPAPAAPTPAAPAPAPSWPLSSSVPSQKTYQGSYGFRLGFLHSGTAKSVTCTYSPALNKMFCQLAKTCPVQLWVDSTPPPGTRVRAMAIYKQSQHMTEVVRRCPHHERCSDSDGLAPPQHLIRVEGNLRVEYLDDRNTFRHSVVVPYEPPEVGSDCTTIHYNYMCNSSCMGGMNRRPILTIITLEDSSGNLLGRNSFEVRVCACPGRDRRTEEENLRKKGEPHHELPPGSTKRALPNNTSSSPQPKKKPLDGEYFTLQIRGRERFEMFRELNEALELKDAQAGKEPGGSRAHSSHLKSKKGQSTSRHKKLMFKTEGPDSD

O=C(N[C@H]1N=C(c2ccccc2F)c2cccc3c2N(CC3)C1=O)c1cc2ccccc2[nH]1
inactive: activation [1] 6.33% | Potency [2] | Potency [3]

C[C@H]1O[C@@H](O[C@H]2[C@@H](O)C[C@H](O[C@H]3[C@@H](O)C[C@H](O[C@H]4CC[C@@]5(C)[C@H](CC[C@@H]6[C@@H]5CC[C@]5(C)[C@@H](C7=CC(=O)OC7)CC[C@]65O)C4)O[C@@H]3C)O[C@@H]2C)C[C@H](O)[C@@H]1O
inactive: activation [1] 5.34% | Potency [2] | Potency [3]

COC(=O)C1(C)CCC(=O)C2(C)c3c(O)cc(C(C)C)cc3C(O)C(OC(C)=O)C12 (centres undefined)
inactive: activation [1] 22.9% | Potency [2] | Potency [3]

COC(=O)C1(C)CCC(O)C2(C)c3cc(O)c(C(C)C)cc3C(O)C(OC(C)=O)C12 (centres undefined)
inactive: activation [1] -2.68% | Potency [2] | Potency [3]

COC1=CC(=O)O[C@@H](CCc2ccccc2)C1
inactive: activation [1] -13.4% | Potency [2] | Potency [3]

COC(=O)N1CCN(C(=O)Cc2ccc(Cl)c(Cl)c2)[C@@H](CN2CCCC2)C1
inactive: activation [1] 1.91% | Potency [2] | Potency [3]

COc1ccc(CN(C(=O)[C@@H](N)Cc2c(C)cc(C(N)=O)cc2C)[C@@H](C)c2ncc(-c3ccccc3)[nH]2)cc1C(=O)O
inactive: activation [1] 12.3% | Potency [2] | Potency [3]

C/C=C(\C)C(=O)O[C@H]1[C@H](OC(C)=O)[C@]2(CO)[C@H](O)[C@H](O)[C@]3(C)C(=CCC4[C@@]5(C)CC[C@H](O[C@@H]6O[C@H](C(=O)O)[C@@H](O)[C@H](O[C@@H]7OC[C@H](O)[C@H](O[C@@H]8OC[C@H](O)[C@H](O)[C@H]8O)[C@H]7O)[C@H]6O[C@@H]6O[C@H](CO)[C@@H](O)[C@H](O)[C@H]6O)C(C)(C)C5CC[C@]43C)[C@@H]2CC1(C)C (some centres undefined)
inactive: activation [1] -3.05% | activity change, negative = inhibition [2] 1.02% [at 11.2 µM] | activity change, negative = inhibition [3] 2.55% [at 11.2 µM]
